From the supplement of paper PMC8975748 come the findings set out here.

Where a name gives a salt, the structure may show the parent alone. ± gives the standard deviation of the averaged measurements.

For experiment [1], the system named is Saccharomyces cerevisiae BY4741 SeMeCo community. Briefly: z-score of prototroph abundance vs DMSO median; higher = larger share of this subpopulation than in DMSO controls. Particulars: 10 µM; 24 h; SM minimal medium; subpopulation (auxotrophy): Prototroph. In short, it runs like this:
(§1)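 Automated confocal microscopy of paraformaldehyde-fixed cells was used to follow a Saccharomyces cerevisiae BY4741 community carrying four plasmids, each restoring one auxotrophy and encoding a distinct fluorescent protein. The community was pre-grown overnight to OD600 1.0, diluted to 0.3, and added at 70 µl to 384-well plates acoustically predosed with library drugs (10 µM final) for 24 h of growth in minimal SM medium. Single-auxotroph fluorescent strains set thresholds and autofluorescence correction, and each subpopulation's abundance was scored as a z-score against the vehicle-well median.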

Experiment [2] has the same test system. Description: z-score of subpopulation abundance vs DMSO median, subpopulation auxotrophic for L; higher = larger share of this subpopulation than in DMSO controls. As to conditions: 10 µM; 24 h; SM minimal medium; subpopulation (auxotrophy): L. In short, it runs like this:
as §1

For experiment [3] the test system is unchanged. Description: z-score of subpopulation abundance vs DMSO median, subpopulation auxotrophic for H; higher = larger share of this subpopulation than in DMSO controls. Particulars: 10 µM; 24 h; SM minimal medium; subpopulation (auxotrophy): H. Summed up: as §1
Experiment [4] shares this test system. Briefly: z-score of subpopulation abundance vs DMSO median, subpopulation auxotrophic for LU; higher = larger share of this subpopulation than in DMSO controls. Particulars: 10 µM; 24 h; SM minimal medium; subpopulation (auxotrophy): LU. In short, it runs like this: as §1
Experiment [5] shares this test system. Briefly: z-score of subpopulation abundance vs DMSO median, subpopulation auxotrophic for HM; higher = larger share of this subpopulation than in DMSO controls. Particulars: 10 µM; 24 h; SM minimal medium; subpopulation (auxotrophy): HM. Summed up: as §1
The test system is the same in experiment [6]. Description: z-score of subpopulation abundance vs DMSO median, subpopulation auxotrophic for HU; higher = larger share of this subpopulation than in DMSO controls. Particulars: 10 µM; 24 h; SM minimal medium; subpopulation (auxotrophy): HU. In short, it runs like this:
as §1

Experiment [7] has the same test system. Briefly: z-score of subpopulation abundance vs DMSO median, subpopulation auxotrophic for UM; higher = larger share of this subpopulation than in DMSO controls. As to conditions: 10 µM; 24 h; SM minimal medium; subpopulation (auxotrophy): UM. Summed up:
as §1

The test system is the same in experiment [8]. Briefly: z-score of subpopulation abundance vs DMSO median, subpopulation auxotrophic for HL; higher = larger share of this subpopulation than in DMSO controls. As to conditions: 10 µM; 24 h; SM minimal medium; subpopulation (auxotrophy): HL. Summed up:
as §1

For experiment [9] the test system is unchanged. Briefly: z-score of subpopulation abundance vs DMSO median, subpopulation auxotrophic for HLU; higher = larger share of this subpopulation than in DMSO controls. As to conditions: 10 µM; 24 h; SM minimal medium; subpopulation (auxotrophy): HLU. Summed up:
as §1

Experiment [10] has the same test system. Briefly: z-score of subpopulation abundance vs DMSO median, subpopulation auxotrophic for HLM; higher = larger share of this subpopulation than in DMSO controls. Particulars: 10 µM; 24 h; SM minimal medium; subpopulation (auxotrophy): HLM. Summed up: as §1
Experiment [11] has the same test system. Description: z-score of subpopulation abundance vs DMSO median, subpopulation auxotrophic for HLUM; higher = larger share of this subpopulation than in DMSO controls. As to conditions: 10 µM; 24 h; SM minimal medium; subpopulation (auxotrophy): HLUM. In short, it runs like this:
as §1

Experiment [12] has the same test system. Description: mean cell size (pixel area) (pixels); higher = larger cells. Particulars: 10 µM; 24 h; SM minimal medium. In short, it runs like this:
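Plates of 384 wells were acoustically predosed with drug at a final 10 µM in SM medium, and 70 µl of a Saccharomyces cerevisiae BY4741 preculture diluted from OD600 = 1.0 to OD600 = 0.3 was added for 24 h. The yeast formed a four-plasmid fluorescent community in which each plasmid complements one auxotrophy and carries a fluorescent marker. Fixed cells were imaged by automated confocal microscopy and analysed in Harmony for mean cell pixel area per well. Values are means of 3 replicates. Same SeMeCo high-content imaging drug screen: Selleck FDA-approved drugs at 10 µM, 24 h in SM medium, 384-well plates, 3 replicates.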

Experiment [13] has the same test system. Briefly: z-score of subpopulation abundance vs DMSO median, subpopulation auxotrophic for U; higher = larger share of this subpopulation than in DMSO controls. Particulars: 10 µM; 24 h; SM minimal medium; subpopulation (auxotrophy): U. Summed up: as §1
Experiment [14] has the same test system. Briefly: z-score of subpopulation abundance vs DMSO median, subpopulation auxotrophic for HUM; higher = larger share of this subpopulation than in DMSO controls. Particulars: 10 µM; 24 h; SM minimal medium; subpopulation (auxotrophy): HUM. Summed up:
as §1

Experiment [15] has the same test system. Briefly: z-score of subpopulation abundance vs DMSO median, subpopulation auxotrophic for LUM; higher = larger share of this subpopulation than in DMSO controls. Particulars: 10 µM; 24 h; SM minimal medium; subpopulation (auxotrophy): LUM. In short, it runs like this: as §1
Experiment [16] has the same test system. Description: z-score of subpopulation abundance vs DMSO median, subpopulation auxotrophic for LM; higher = larger share of this subpopulation than in DMSO controls. Particulars: 10 µM; 24 h; SM minimal medium; subpopulation (auxotrophy): LM. Summed up:
as §1

`CC[C@H]1OC(=O)C[C@@H](O)[C@H](C)[C@@H](O[C@@H]2O[C@H](C)[C@@H](O)[C@H](N(C)C)[C@H]2O)[C@@H](CCN2C[C@H](C)C[C@H](C)C2)C[C@@H](C)C(=O)/C=C/C(C)=C/[C@@H]1CO[C@@H]1O[C@H](C)[C@@H](O)[C@@H](OC)[C@H]1OC` [Tilmicosin]: in experiment [1], the “z-score of prototroph abundance” value was -1.13. For the same molecule, the “z-score of subpopulation abundance” value in [2] is 0.75; in [3], 0.98; in experiment [4], 1.26; in experiment [5], 0.93; in experiment [6], 1.52; in [7], 0.65. Also, the “z-score of subpopulation abundance” value stood at 1.91 in experiment [8], 0.58 in experiment [9], 0.13 in experiment [10] and 0.67 in experiment [11].

For the molecule `CN(Cc1cnc2nc(N)nc(N)c2n1)c1ccc(C(=O)N[C@@H](CCC(=O)O)C(=O)O)cc1` [Methotrexate], in experiment [12], the mean cell size was found to be 15.5 ± 0.33. Also, the “z-score of prototroph abundance” value in [1] is -1.88. Moreover, the “z-score of subpopulation abundance” value in experiment [2] was -0.82; in [13], -2.91; in experiment [3] it was 8.39; in experiment [4] it was -1.77; in experiment [5], 6.94; in experiment [6] it was 1.71. Further, the “z-score of subpopulation abundance” value in experiment [7] was -4.22; in experiment [9], 4.61; in experiment [14] it was 0; in experiment [15], 0.73; in experiment [11], 6.15.

In [12], `CCN(CC)C(=O)[C@@]1(c2ccccc2)C[C@H]1CN` [Levomilnacipran Hydrochloride] had a mean cell size of 12.1 ± 0.27. Besides, in experiment [1], the “z-score of prototroph abundance” value was -0.02. For the same molecule, the “z-score of subpopulation abundance” value in experiment [2] is -1.78; in experiment [13], 1.27; in experiment [3] it was -0.22; in [4], -0.02; in experiment [5], -0.69; in [6], 1.07. The “z-score of subpopulation abundance” value in [7] was 0.93; in experiment [9], -0.95; in [14] it was -0.17; in experiment [15], -0.59; in [11], -0.66.

On to `C[C@H]1O[C@@H](O[C@H]2[C@@H](O)C[C@H](O[C@H]3[C@@H](O)C[C@H](O[C@H]4CC[C@@]5(C)[C@H](CC[C@@H]6[C@@H]5C[C@@H](O)[C@]5(C)[C@@H](C7=CC(=O)OC7)CC[C@]65O)C4)O[C@@H]3C)O[C@@H]2C)C[C@H](O)[C@@H]1O` [Digoxin], for which, in [12], the mean cell size amounted to 12.4 ± 0.22. Besides, the “z-score of prototroph abundance” value in [1] came out at 0.39. The “z-score of subpopulation abundance” value is -0.7 in experiment [2]; 0.17 in [13]; -0.41 in experiment [16]; -0.55 in experiment [5]; 0.8 in experiment [6]; -0.69 in [7]. Also, the “z-score of subpopulation abundance” value in experiment [8] is -0.11; in experiment [9], -0.03; in experiment [10] it was -0.7; in experiment [14], -0.77; in [11] it was -0.34.

In the case of `O=C(Cn1cnnn1)N[C@@H]1C(=O)N2C(C(=O)O)=C(CSc3nncs3)CS[C@H]12` [Ceftezole], in experiment [1], the “z-score of prototroph abundance” value was 0.89. For the same molecule, the “z-score of subpopulation abundance” value in [13] is 0.9; in experiment [3], -1.12; in experiment [4], 0.9; in experiment [16] it was -0.52; in experiment [5] it was -1.26; in [6], -0.51. The “z-score of subpopulation abundance” value is -0.37 in [7]; -0.41 in experiment [8]; -0.25 in experiment [9]; -0.2 in experiment [10]; -1.25 in experiment [14]; 0.28 in experiment [15]. Further, in experiment [11], the “z-score of subpopulation abundance” value turned out to be 0.55.

As for `CC1(C)S[C@@H]2[C@H](NC(=O)Cc3ccccc3)C(=O)N2[C@H]1C(=O)O` [Benzathine penicilline], the “z-score of prototroph abundance” value in [1] was 0.52. Further, the “z-score of subpopulation abundance” value in experiment [2] was -0.58; in experiment [13], -0.09; in experiment [4] it was -0.74; in experiment [5], -0.76; in experiment [7] it was -0.06; in [8] it was -0.03. Moreover, the “z-score of subpopulation abundance” value is -0.11 in experiment [9]; 0.37 in experiment [10]; -0.33 in experiment [14]; -0.44 in experiment [15]; 0.29 in experiment [11].

`CN1CCc2cc3c(cc2C(=O)Cc2ccc4c(c2C1)OCO4)OCO3` [Protopine] yielded a mean cell size in experiment [12] of 12.2 ± 0.13. Also, the “z-score of prototroph abundance” value in experiment [1] was -0.56. In addition, the “z-score of subpopulation abundance” value is 1.72 in [2]; -0.67 in experiment [13]; 0.05 in experiment [3]; 1.45 in experiment [4]; 1.78 in [16]; -0.3 in experiment [5]. The “z-score of subpopulation abundance” value in [6] was -0.45; in [8] it was 1.17; in experiment [9], 0.88; in experiment [14] it was 0.19; in experiment [11] it was 0.9.

In experiment [12], `O=C1CN(/N=C/c2ccc([N+](=O)[O-])o2)C(=O)N1` [Nitrofurantoin] showed a mean cell size of 12.47 ± 0.1. For the same molecule, the “z-score of prototroph abundance” value in [1] worked out at 0.19. The “z-score of subpopulation abundance” value was -0.13 in experiment [2]; -0.05 in experiment [3]; -0.11 in experiment [4]; -0.67 in experiment [5]; -0.72 in experiment [6]; 0.1 in experiment [8]. The “z-score of subpopulation abundance” value is -0.69 in experiment [9], -0.2 in experiment [10], -0.21 in [15] and -0.04 in [11].
